Measurements from the supplement of paper PMC11732987, “Enantioselective OTUD7B fragment discovery through chemoproteomics screening and high-throughput optimisation” (Communications Chemistry, 2025).

How the values were obtained:
Experiment in all cases: log2 ratio of Biotin-Ahx-Ub-VS probe labelling (fragment/DMSO); higher = less target engagement (more negative = stronger competition), active = hit call of the paper (q ≤ 0.05, log2 ratio ≤ -1)
Conditions in all cases: compound concentration: 200 uM; treatment time: 3 h
USP19 = target: T1, USP19 (UniProt O94966)
T1 sequence (whole entry): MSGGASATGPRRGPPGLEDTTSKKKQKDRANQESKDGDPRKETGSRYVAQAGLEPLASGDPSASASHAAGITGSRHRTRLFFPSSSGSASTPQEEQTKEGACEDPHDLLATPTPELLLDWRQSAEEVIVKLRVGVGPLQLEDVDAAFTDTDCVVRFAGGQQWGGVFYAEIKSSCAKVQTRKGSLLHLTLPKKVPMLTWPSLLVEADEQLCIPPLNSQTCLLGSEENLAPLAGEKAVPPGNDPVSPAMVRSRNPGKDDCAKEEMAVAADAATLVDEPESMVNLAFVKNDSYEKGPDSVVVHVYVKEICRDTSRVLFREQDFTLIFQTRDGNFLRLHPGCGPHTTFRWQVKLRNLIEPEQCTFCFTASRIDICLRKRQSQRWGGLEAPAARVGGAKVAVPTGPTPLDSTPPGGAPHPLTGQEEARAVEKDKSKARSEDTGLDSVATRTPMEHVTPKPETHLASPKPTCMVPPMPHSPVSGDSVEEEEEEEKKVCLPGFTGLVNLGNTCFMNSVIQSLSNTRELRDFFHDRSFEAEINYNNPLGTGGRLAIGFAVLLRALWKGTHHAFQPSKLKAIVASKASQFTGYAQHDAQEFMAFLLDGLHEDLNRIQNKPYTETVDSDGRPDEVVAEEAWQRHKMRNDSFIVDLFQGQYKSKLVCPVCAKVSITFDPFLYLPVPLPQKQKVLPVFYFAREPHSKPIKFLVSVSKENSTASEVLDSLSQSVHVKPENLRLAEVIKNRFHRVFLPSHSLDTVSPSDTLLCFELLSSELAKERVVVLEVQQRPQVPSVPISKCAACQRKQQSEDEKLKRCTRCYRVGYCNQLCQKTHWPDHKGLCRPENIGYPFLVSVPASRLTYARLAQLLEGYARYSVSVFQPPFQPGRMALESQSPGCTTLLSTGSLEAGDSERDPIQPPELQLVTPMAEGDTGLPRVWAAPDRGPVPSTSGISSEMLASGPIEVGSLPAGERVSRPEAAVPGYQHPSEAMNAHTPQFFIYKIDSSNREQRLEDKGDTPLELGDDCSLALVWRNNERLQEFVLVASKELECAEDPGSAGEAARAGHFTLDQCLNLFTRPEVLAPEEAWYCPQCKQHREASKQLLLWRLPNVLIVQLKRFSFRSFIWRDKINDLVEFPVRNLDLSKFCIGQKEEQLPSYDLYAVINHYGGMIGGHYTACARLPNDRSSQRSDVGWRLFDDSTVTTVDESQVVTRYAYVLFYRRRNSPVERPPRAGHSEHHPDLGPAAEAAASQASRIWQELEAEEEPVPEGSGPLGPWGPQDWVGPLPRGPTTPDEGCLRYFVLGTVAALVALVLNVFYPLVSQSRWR
Outline: (§1)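 Triplicate samples of HEK293T lysate, 495 µg each, received fragment at 200 µM or vehicle for 3 h, followed by Biotin-Ahx-Ub-VS (0.5 µM final) for 1 h. After NeutrAvidin enrichment of labelled DUBs and LysC/trypsin digestion, peptides were run by diaPASEF LC-MS/MS. The values are average log2 fragment/vehicle ratios from global-median-normalised Spectronaut label-free quantities, tested by unpaired t-test on proteins having ≥2 unique peptides.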

USP24 = USP24 (UniProt Q9UPU5)
Sequence of USP24 (Q9UPU5 whole entry): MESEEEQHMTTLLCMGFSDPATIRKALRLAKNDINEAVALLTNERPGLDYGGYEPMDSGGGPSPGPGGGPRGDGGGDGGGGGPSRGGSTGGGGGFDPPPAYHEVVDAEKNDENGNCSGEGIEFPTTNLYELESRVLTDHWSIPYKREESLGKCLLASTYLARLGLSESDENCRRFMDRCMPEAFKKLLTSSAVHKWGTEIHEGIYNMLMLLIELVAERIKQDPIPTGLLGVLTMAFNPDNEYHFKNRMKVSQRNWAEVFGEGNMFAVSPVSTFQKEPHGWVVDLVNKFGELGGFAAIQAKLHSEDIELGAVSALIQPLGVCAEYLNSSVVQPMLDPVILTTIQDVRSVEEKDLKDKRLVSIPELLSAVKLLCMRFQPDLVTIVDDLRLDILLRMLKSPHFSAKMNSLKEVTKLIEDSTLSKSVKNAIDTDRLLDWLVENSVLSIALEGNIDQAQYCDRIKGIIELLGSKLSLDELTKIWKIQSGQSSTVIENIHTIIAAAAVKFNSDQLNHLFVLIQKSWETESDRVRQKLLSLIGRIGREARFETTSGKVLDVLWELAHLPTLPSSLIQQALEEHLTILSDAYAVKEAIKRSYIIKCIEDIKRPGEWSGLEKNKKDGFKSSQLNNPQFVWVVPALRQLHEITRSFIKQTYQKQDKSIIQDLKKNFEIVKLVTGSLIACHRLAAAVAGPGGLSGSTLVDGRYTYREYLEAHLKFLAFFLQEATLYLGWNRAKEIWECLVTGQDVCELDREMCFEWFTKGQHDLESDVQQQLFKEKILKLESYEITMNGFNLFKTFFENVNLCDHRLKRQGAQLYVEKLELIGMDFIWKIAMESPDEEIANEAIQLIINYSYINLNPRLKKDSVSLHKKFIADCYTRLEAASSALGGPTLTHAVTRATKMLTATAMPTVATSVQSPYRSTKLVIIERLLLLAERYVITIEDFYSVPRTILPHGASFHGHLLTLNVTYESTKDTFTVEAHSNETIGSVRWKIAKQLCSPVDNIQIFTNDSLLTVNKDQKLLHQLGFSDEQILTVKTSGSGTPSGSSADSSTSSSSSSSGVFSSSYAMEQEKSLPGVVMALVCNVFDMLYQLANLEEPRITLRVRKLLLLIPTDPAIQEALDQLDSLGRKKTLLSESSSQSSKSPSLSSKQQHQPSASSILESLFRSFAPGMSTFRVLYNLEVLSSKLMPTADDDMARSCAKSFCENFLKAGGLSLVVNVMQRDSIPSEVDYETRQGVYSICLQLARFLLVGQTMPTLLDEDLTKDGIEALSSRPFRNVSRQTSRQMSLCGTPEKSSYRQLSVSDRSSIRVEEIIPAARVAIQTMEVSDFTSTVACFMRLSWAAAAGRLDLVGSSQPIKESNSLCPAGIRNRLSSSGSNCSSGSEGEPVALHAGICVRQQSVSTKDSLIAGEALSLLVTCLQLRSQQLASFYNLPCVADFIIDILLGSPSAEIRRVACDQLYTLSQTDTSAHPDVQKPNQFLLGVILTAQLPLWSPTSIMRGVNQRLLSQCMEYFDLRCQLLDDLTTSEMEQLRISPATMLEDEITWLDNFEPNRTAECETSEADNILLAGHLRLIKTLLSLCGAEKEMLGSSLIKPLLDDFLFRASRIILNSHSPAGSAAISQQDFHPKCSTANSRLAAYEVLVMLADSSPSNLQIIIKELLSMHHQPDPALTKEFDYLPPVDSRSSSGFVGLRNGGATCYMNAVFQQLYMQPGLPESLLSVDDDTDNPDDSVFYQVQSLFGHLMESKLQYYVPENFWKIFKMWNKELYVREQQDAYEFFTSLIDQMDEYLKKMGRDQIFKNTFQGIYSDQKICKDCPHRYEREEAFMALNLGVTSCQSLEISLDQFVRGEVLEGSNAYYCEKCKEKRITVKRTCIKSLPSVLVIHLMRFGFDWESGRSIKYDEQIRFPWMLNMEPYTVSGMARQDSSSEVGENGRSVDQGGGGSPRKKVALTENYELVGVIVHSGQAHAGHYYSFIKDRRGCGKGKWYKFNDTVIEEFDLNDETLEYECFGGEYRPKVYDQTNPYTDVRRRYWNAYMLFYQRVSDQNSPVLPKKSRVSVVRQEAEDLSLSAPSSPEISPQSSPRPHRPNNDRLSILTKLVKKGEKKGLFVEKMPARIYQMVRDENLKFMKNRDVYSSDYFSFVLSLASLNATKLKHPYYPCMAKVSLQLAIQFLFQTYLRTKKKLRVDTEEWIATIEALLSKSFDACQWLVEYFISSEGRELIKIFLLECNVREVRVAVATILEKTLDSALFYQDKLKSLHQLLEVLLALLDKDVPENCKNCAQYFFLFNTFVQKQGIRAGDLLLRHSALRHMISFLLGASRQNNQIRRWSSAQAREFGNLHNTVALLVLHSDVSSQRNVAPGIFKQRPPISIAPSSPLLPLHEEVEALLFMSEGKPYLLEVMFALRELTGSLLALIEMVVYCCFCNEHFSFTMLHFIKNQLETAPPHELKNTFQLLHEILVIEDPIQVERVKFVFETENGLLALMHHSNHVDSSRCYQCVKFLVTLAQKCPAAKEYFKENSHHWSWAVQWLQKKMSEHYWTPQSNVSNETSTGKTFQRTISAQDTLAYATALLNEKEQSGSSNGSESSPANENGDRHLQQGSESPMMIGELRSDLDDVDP
Outline: as §1

USP25 = target: T2, USP25 (UniProt Q9UHP3)
T2 sequence (whole entry): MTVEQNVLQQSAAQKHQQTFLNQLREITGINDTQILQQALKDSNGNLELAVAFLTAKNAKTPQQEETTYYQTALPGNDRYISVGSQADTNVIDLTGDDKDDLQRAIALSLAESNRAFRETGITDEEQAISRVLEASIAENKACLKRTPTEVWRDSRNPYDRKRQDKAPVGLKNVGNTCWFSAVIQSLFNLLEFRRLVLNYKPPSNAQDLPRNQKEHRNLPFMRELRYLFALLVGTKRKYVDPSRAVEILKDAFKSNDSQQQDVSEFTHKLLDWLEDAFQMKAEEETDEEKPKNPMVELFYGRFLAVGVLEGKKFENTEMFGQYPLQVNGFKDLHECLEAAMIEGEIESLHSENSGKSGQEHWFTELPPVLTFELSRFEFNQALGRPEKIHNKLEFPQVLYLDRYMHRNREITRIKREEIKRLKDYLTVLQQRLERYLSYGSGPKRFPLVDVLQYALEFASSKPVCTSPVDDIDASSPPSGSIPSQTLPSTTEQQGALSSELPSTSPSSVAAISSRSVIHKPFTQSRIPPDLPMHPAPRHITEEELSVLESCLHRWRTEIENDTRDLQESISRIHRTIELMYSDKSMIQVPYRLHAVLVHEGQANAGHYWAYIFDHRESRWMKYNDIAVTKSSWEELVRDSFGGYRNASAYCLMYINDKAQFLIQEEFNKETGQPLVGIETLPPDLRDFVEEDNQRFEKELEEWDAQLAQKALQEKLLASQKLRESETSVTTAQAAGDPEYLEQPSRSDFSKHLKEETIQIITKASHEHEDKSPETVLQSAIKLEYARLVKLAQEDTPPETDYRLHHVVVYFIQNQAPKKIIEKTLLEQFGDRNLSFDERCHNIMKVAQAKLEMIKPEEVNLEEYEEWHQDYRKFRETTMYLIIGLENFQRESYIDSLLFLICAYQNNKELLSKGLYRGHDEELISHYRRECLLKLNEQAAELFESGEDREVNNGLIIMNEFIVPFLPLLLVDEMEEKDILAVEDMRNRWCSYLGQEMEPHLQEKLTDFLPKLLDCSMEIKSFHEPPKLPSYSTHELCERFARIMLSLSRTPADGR
Outline: as §1

USP28 = target: T3, USP28 (UniProt Q96RU2)
T3 sequence (whole entry): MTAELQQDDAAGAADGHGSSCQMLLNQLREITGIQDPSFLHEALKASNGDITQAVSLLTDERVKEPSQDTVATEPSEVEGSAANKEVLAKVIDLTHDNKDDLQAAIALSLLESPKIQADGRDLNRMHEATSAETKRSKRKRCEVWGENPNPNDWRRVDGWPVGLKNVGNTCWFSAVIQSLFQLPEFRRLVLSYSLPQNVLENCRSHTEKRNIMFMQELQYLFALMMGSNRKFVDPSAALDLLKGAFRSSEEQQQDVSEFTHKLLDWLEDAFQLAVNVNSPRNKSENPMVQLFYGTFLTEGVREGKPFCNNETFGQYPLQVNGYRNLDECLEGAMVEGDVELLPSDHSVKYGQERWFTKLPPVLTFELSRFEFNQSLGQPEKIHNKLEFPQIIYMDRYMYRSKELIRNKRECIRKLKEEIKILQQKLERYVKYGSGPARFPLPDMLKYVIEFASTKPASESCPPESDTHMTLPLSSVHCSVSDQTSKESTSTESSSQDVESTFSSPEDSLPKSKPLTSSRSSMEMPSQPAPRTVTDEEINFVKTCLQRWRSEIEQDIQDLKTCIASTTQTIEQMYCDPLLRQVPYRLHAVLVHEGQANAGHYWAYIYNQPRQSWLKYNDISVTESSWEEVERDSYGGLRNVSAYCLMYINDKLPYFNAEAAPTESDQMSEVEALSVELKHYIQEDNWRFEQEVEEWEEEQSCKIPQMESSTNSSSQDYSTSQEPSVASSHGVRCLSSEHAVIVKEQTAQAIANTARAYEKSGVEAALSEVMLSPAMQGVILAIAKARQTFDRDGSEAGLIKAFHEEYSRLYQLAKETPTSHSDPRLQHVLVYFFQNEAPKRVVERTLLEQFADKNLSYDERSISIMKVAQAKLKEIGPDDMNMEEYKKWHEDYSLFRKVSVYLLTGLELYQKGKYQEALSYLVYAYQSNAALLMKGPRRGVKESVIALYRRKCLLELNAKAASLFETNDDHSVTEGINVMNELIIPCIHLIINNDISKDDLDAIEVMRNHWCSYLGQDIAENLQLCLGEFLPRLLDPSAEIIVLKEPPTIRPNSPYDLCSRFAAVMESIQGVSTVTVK
Outline: as §1

Measured: log2 ratio of Biotin-Ahx-Ub-VS probe labelling

NC(=O)C1CCCCN1C(=O)CCl (centres undefined)
inactive: USP19 -0.231 | USP24 -0.241 | USP25 -0.267 | USP28 -0.652
